Data reported in PubChem BioAssay (NCI).
The panel holds about 83,000 compounds, 20% with a hit somewhere; the sample as a whole holds those more often.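 Compound tested at a single concentration for 48 hours in 96-well plates; a percent growth value below 10 was scored as active.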 Unmarked numbers belong to inactive results. Activity calls are given as the source filed them.

How the values were obtained:
Assay in all cases: NCI-60 one-dose screen, 48 h (100 = growth as untreated, 0 = no growth, -100 = all killed)
Conditions in all cases: 10 µM unless noted
[1] = test system: SK-MEL-2 melanoma
[2] = test system: EKVX NSCLC
[3] = test system: SN12C renal
[4] = test system: UO-31 renal
[5] = test system: TK-10 renal
[6] = test system: ACHN renal
[7] = test system: CAKI-1 renal
[8] = test system: A498 renal
[9] = test system: CCRF-CEM leukemia
[10] = test system: MOLT-4 leukemia

| Compound | growth [1] [%] | growth [2] | growth [3] [%] | growth [4] | growth [5] | growth [6] | growth [7] | growth [8] | growth [9] | growth [10] |
| --- | --- | --- | --- | --- | --- | --- | --- | --- | --- | --- |
| COC(=O)/C(=C\c1ccc(OC)cc1)C(=O)N1c2ccccc2Sc2ccccc21 | 35.5 | 59.3% | 71.1 | 52.6% | 92.9% | 58.3% | 29.4% | 7.6% (active) | 43.1% | 34.5% |
| Cc1c(C(N)=O)sc2nc(C)n(/N=c3\scc(-c4ccccc4)n3Cc3ccccc3)c(=O)c12 | 10 | -6.97% (active) | 47.7 | 4.13% (active) | 2.89% (active) | 7.27% (active) | -40.6% (active) | 0.708% (active) | -12.2% (active) | 12.1% |
| C[C@@H]1CC[C@@H]2[C@@H]1[C@H](OC(=O)/C=C/c1ccccc1)[C@]1(C3CCCCC3)C[C@@H](NC(=O)CO)[C@@]2(C)O1 | 95.9 | 98.4% | 59.2 | 72.1% | 92.3% | 50.2% | 91.7% | 44.9% | 99.2% | 88.9% |
| CC(=O)Nc1ccc2c(c1)Cc1c(F)cccc1-2 | 128 | 101% | 101 | 49.2% | 103% | 93% | 87.2% | 77.6% | 85.6% | 111% |
| COc1cc(C(=O)Nc2cc(O)c(CC=C(C)C)c(O)c2)cc2c1O[C@]1(C)CC[C@@H](O)C(C)(C)[C@H]1C2 | 12.9 | 36.6% | 64.6 | -1.4% (active) | 33.2% | 26.4% | 9.89% (active) | 16.7% | 2.18% (active) | -15.7% (active) |
| O=C1C(Cl)C(c2ccccc2Cl)N1n1cnnc1 (stereo not given) | 102 | 99.8% | 100 | 83.3% | 102% | 96.8% | 85.6% | 93.9% | 98.6% | 101% |
| O=C(NCOC(O)C(Cl)(Cl)Cl)NCOC(O)C(Cl)(Cl)Cl (stereo not given) | 89.7 | 107% | 97.8 | 78.4% | 100% | 92.8% | 95.9% | 77.1% | 105% | 98.9% |
| CCO/C=N/C1=C(C#N)C(c2ccc(OC)cc2)c2c(c3ccccc3n(C)c2=O)O1 (stereo not given) | 108 | 101% | 98.9 | 72.8% | 112% | 100% | 89.6% | 111% | 100% | 103% |
| CC(=O)Nc1ccc(-c2cc3c(NCc4ccc(F)cc4)ncnc3s2)cc1 | 95.4 | 67.5% | 72.6 | 62.2% | 70.5% | 65.5% | 61.6% | 61.9% | 96.3% | 95.3% |
| COc1ccc2cc(-c3ccc(C(=O)NN)c(C)n3)ccc2c1 | 102 | 99.5% | 96.6 | 83.5% | 95.6% | 103% | 103% | 90.7% | 91.3% | 74% |
